Mtb MbtI inh: blocks the Mycobacterium tuberculosis siderophore enzyme MbtI; P9WFX0; purified MbtI enzyme, fluorescence intensity read-out; inhibition, % (no concentration beside the values); 100,000 compounds, 0.89% hits; AID 493033; in the data active means inhibition mostly above about 56%, no sharp cut-off; inactive means mostly below about 77%
PV pol inh: poliovirus RNA polymerase inhibition; poliovirus polymerase elongation, fluorescence polarization; active compounds read low; % elongation, % (compound at 16.7 µg/mL); 150,000 compounds, 0.66% hits; in the data active means % elongation below about 90%
AID504770: growth inhibitors of E. coli YBA685 in a screen for V. cholerae RctB (chromosome II replication) inhibitors | E. coli YBA685 rctB-dependent plasmid, OD600 growth, 3 h; active compounds read low | z-score (test concentration not listed) | 130,000 compounds, 0.27% hits | AID 504770; in the data active means z-score below about -2, passing the limit was not always enough
Mtb MenB inh: inhibitors of Mycobacterium tuberculosis MenB enzyme; P9WNP5; MenB enzyme assay, absorbance read-out; inhibition, % (concentration not given with the values); 100,000 compounds, 0.43% hits; in the data active means inhibition above about 21%, passing the limit was not always enough
Target sequence (P9WNP5 whole entry, looked up): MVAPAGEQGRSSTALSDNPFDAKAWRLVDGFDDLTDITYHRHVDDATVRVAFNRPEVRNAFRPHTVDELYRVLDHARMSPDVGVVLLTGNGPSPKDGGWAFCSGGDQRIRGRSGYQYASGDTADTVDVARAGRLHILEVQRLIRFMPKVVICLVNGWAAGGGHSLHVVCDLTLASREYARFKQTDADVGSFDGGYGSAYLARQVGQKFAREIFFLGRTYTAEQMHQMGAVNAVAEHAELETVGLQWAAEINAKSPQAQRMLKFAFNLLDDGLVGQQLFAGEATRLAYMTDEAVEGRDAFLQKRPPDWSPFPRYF
A number is an active result; – = inactive; · = no result shown; ! = not confirmed by another sample. Rows were chosen to be rich in hits. Some 1.5% of all compounds tested hit in one or more screens of this group.

SMILES	Mtb MbtI inh	PV pol inh	AID504770	Mtb MenB inh
COC(=O)c1c(NC(=O)CCCOc2ccc(C)cc2)sc2c1CCCC2	·	–	·	·
Nc1nonc1C(=O)NN=c1c(=O)c2ccccc2c1=O	–	47	–	–
Cc1cccc(C)c1NC(=O)CN(C)C(C)C(=O)Nc1ccc(S(N)(=O)=O)cc1 (configuration not stated)	–	–	–	–
O=C(OCC(=O)N1CCOCC1)c1ccc(Cl)c(S(=O)(=O)N2CCCC2)c1	–	–	–	–
CC(=O)Nc1cccc(SSc2cccc(NC(C)=O)c2)c1	97	–	–	–
Oc1ccccc1OCc1nc2ccccc2s1	52	–	–	·
CSc1nsc(SC)c1NC(=O)OCC1CCCO1 (configuration not stated)	·	88	–	–
CCN1/C(=C/c2scc[n+]2C)C=C(C)c2cc(OC)c3ccccc3c21	–	56	–	–
CSc1ccc(OC(=O)Nc2ccc(Cl)cc2)cc1	–	–	–	–
CC1CCCC(NC(=O)CSc2nc3ccccc3o2)C1C (configuration not stated)	–	–	–	–
O=C(OCC1CCNCC1)c1ccc(F)cc1	–	–	–	27
Cc1nn(-c2ccccc2)c2c1P(=S)(N1CCOCC1)OC(c1ccccc1)=N2 (configuration not stated)	–	88	–	–
CN(c1ccccc1)S(=O)(=O)c1ccc(Cl)cc1	·	–	–	–
Oc1c(Br)cc(Cl)cc1/C=N/c1ccccn1	–	75	–	–
Cc1ccc(C)c(C(=O)/C=C/C(=O)O)c1	·	–	–	67
COc1cccc(NC(=O)c2sc3[nH]c(=O)c(C(=O)O)cc3c2N)c1	–	–	–	–
C=CCn1c(NCc2ccccc2)nc2ccccc21	·	–	–	–
Cc1ccn(CCC(=O)O)n1	–	–	–	–
Nc1nonc1C(=O)N1CCCC1	–	–	–	46
O=c1[nH]c(=S)n(-c2cccc(Cl)c2)c2c1CN(C1CCCC1)CN2	–	–	–	52
O=C1C(Nc2cccc(O)c2)=C(n2nnc3ccccc32)C(=O)c2ccccc21	–	51	–	–
Cc1ccsc1CNCCCO	–	–	–	–
c1ccc2c(c1)COC1(CCCCC1)N2	–	–	–	38.1
COc1cccc(NC(=O)Cn2ccc3c(OC)cccc3c2=O)c1	–	–	–	–
O=C(c1cnoc1)c1cc(Cl)cc(Cl)c1O	–	–	–	·
SMILES	Mtb MbtI inh	PV pol inh	AID504770	Mtb MenB inh
Cc1cc(OCC(=O)NCc2ccco2)cc(C)c1Cl	–	·	–	·
CC(C#N)Sc1nnc(-c2cccs2)n1CC1CCCO1 (configuration not stated)	–	–	–	–
COc1ccccc1CC(=O)Nc1cccc(NC(C)=O)c1	·	–	–	–
O=C1Cc2ccccc2C(=O)N1Cc1ccc2c(c1)OCO2	–	75.0	–	·
O=S1(=O)CCC(NC(=S)S)C1 (configuration not stated)	95.6	–	–	·
CC(=O)NC1C(OC2CCCCC2)OC(CO)C(O)C1O (configuration not stated)	–	–	–	–
CCOc1nc(NCc2ccco2)nc(N2CC3CC(C2)c2cccc(=O)n2C3)n1 (configuration not stated)	–	–	–	39.4
C=CCSc1nnc(NC(=O)NC2CCCCC2)s1	–	–	-2.8	–
Sc1ccc2c(c1)OCCCO2	94.1	–	–	–
O=C1C=C(N2CCOCC2)C(=O)c2ccccc21	–	–	–	–
Cn1cc(NC(=O)NC2CCCCC2)c2ccccc2c1=O	–	22	–	–
CC1=C(C)C(=O)C(NCC2CCCO2)=CC1=O (configuration not stated)	–	70	–	–
O=C(CC(c1cccs1)N1Cc2ccccc2C1=O)NCc1ccc(CN2CCOCC2)o1 (configuration not stated)	–	–	–	–
CCCCCc1ccc(C(=O)CCN(C)C)cc1	73	–	–	–
C=CCn1c(Cc2ccc(OC)c(Cl)c2)n[nH]c1=S	91	–	–	–
CCc1c(C)nc(SCCOc2ccc(OC)cc2)[nH]c1=O	·	·	–	·
CC1(C)c2sc(=O)[nH]c2SC2C(=O)N(c3ccc(Br)cc3)C(=O)C21 (configuration not stated)	–	–	–	–
N#Cc1c(N2CCCC(O)C2)nc(N)c2c(N)nc3c(c12)CC(=O)N3C12CC3CC(CC(C3)C1)C2 (configuration not stated)	–	39	–	–
COc1ccc(OC)c(NS(C)(=O)=O)c1	–	–	–	–
NC(=S)Cc1nc2n(n1)Cc1ccccc1-2	76.9	83.0	–	–
FC(F)(F)c1cccc(CN2CCSCC2)c1	–	–	–	–
O=C1C=CC(=O)c2c(Cl)ccc(Cl)c21	–	–	-2	–
O=C(O)c1ccc(NC2OC(CO)C(O)C2O)cc1 (configuration not stated)	·	90	–	–
CC1CCN(c2nnc(NC(=O)c3csc4c3CCCC4)s2)CC1	–	–	–	–
O/N=C/c1nc2cc(Cl)ccc2o1	–	76	–	–
SMILES	Mtb MbtI inh	PV pol inh	AID504770	Mtb MenB inh
CCN1C(=O)C2C=CC=CC2NC1=S (configuration not stated)	–	–	–	–
O=C(CSc1n[nH]c(=O)n1Cc1ccccc1)NC(=O)Cc1ccccc1	–	–	–	–
S=c1[nH]c2ccccc2n1C1CCCCC1	98	–	–	–
O=C1/C(=C/c2ccc(-c3ccccc3Cl)o2)SC(=S)N1CC1CCCO1 (configuration not stated)	·	–	–	–
CCCN1CCN(CCCNC(=O)c2cc3c(Cl)nc4ccccc4c3s2)CC1	·	67	·	·
CC(CC1CC(C)(C)OC1=O)c1nc(=S)[nH][nH]1 (configuration not stated)	64	–	–	–
CCS(=O)(=O)c1ccc2oc(=O)c(/C=C(\O)c3oc(C)nc3C)nc2c1	–	–	–	–
CCOCCCNc1ncnc2sccc12	–	83	–	–
CCn1c(NCc2ccccc2)nc2ccccc21	–	–	–	38
Cc1ccnc2nc(C(=O)NCCN3C(=O)S/C(=C\c4ccc5c(c4)OCO5)C3=O)nn12	–	–	–	–
CN1CSC2=C(C#N)C(c3ccccc3)CC(=O)N2C1 (configuration not stated)	85.6	–	–	–
COC(=O)/C=C1/OC(c2ccccc2)=CC1=O	89.4	–	–	–
Cn1c(CNC(=O)c2ccccc2)n[nH]c1=S	–	–	–	–
COC(=O)c1cccc(OCC(O)CNCCC2=CCCCC2)c1 (configuration not stated)	–	–	–	–
CCCC1NC(=S)N(c2ccccc2)N1 (configuration not stated)	98	–	–	–
O=C1C=CC(=O)N1c1cccc2ccccc12	89	–	–	·
O=C1NC(=Nc2ccccc2)CS1	–	–	–	–
Cc1ccc(CCNC(=O)c2cnc3c(-c4ccc(F)cc4)c(C)nn3c2C)cc1	·	76.0	·	·
CCCCC1CCC(C(=O)O)CC1 (configuration not stated)	–	–	–	·
CC1(C)CC(NC(=O)CCCC(=O)O)CC(C)(C)N1	–	–	–	–

Screening data: PubChem, ICCB-Longwood Screening Facility, Harvard Medical School
